This excerpt belongs to a sample that is enriched for hits.
CendR NRP1 mod – NRP-1/CendR interaction modulation; FAM-RPARPAR peptide binding to NRP-1, fluorescence polarization; O14786; actives 0.85% (n = 360,000); inhibition, % at 25 µM;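 active = inhibition or corrected inhibition above about 18%, plus a signal ratio from 0.5 to 1.5, limit read from the data, passing the limit was not always enough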
ERp5 block – blocks human ERp5 reductase activity on insulin. ERp5 insulin aggregation, absorbance 650 nm, 90 min. AID 651711. actives 0.05% (n = 350,000). inhibition, % at 9.99 µM. Q15084;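 active = mean replicate inhibition above about 25%, with every replicate also reaching it, limit read from the data, passing the limit was not always enough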
Target sequence (Q15084 whole entry, looked up): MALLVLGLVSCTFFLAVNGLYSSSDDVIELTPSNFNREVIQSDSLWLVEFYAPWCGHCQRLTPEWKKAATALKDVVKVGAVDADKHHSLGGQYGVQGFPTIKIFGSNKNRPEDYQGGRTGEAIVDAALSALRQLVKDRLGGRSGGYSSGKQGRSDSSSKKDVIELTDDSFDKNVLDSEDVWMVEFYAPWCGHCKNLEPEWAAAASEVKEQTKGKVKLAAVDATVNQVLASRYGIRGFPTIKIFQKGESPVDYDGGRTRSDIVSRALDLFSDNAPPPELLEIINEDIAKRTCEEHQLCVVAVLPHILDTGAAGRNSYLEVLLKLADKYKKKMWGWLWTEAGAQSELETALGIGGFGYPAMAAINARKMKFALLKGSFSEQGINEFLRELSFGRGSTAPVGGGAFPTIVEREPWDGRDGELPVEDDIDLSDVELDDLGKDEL
ARNT-TACC3 inh – disrupts binding between human ARNT and TACC3. Q9Y6A5. AlphaScreen His-ARNT PAS-B/GST-TACC3 binding, luminescence; TACC3 fragment carries E629A point mutation. inhibition, % at 9.99 µM. actives 0.66% (n = 390,000). AID 623870;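 active = mean inhibition of replicates at least 50% and at least half of replicates each reaching 50%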;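 note: 0% = complete ARNT plus TACC3 wells and 100% = ARNT alone without TACC3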
ALR inh – inhibitors of human sulfhydryl oxidase ALR; AID 485317; actives 3.8% (n = 290,000); purified ALR, DTT oxidation, H2O2 HRP-luminol luminescence; inhibition, % (concentration not given with the values); P55789;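 active = mean replicate inhibition above about 79%, with every replicate also reaching it, limit read from the data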
Target sequence (P55789 whole entry, looked up): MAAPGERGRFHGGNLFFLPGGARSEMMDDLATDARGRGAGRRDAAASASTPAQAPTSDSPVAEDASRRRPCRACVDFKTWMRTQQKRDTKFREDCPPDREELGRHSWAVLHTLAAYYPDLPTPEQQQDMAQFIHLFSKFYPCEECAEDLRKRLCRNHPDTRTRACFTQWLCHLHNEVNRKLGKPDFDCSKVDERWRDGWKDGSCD
PglD DTNB – blocks C. jejuni PglD acetyltransferase activity; purified PglD enzyme, DTNB colorimetric CoA detection; inhibition, % at 12.5 µM; actives 0.098% (n = 360,000); AID 602405; in the data active = inhibition above about 16%, passing the limit was not always enough
PDI inh – blocks human protein disulfide isomerase activity. P07237. PDI insulin aggregation turbidity, A650, 90 min. inhibition, % at 10 µM. actives 0.052% (n = 350,000). AID 588391;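 active = mean inhibition across replicates of 30% or more, whatever share of single replicates reach that level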
An asterisk follows results filed as active; nt = no result shown.

SMILES | CendR NRP1 mod | ERp5 block | ARNT-TACC3 inh | ALR inh | PglD DTNB | PDI inh
N/C(=N\OC(=O)Cc1ccc([N+](=O)[O-])cc1)c1ccc([N+](=O)[O-])cc1 | -11 | -1 | 2 | 97* | 1 | -5
CC(=O)C1C(=O)CC(C)(O)C(C(C)=O)C1c1ccc(N(C)C)cc1 (centres undefined) | 17 | nt | 0 | 98* | -133 | 3
CCCS(=O)(=O)N1CCCC(C(=O)NCCN(Cc2ccccc2)C(C)C)C1 (centres undefined) | 8 | nt | -7 | nt | 10 | -4
CCOC(=O)c1ccc2[nH]c3c(c2c1)CCCC3 | 8 | -1 | -9 | 98* | 11 | -7
O=C(O)c1cc(-c2ccccc2)nc2nc(N3CCCCC3)sc12 | nt | 0 | nt | 80* | nt | nt
O=C(C[C@H]1CC[C@@H]2[C@H](COC[C@H](O)CN2Cc2ccc(Cl)cc2)O1)Nc1nccs1 | nt | 4 | 11 | nt | -1 | nt
CCN(CCNC(=O)CN1CCN(Cc2ccc(Cl)cc2)C1=O)c1ccccc1 | 5 | nt | nt | 98* | 4 | 0
O=C(/C=C/c1ccco1)N/C(=C\c1ccccc1)C(=O)NCCc1nc2ccccc2[nH]1 | 40* | -1 | -1 | 65 | nt | -3
CCCCOc1ccc(C(=O)NNC(=S)NC(=O)CC)cc1 | -12 | nt | 3 | -4 | nt | -5
O=C(O)C[C@H]1C[C@H]2c3cc(NS(=O)(=O)c4ccccc4)ccc3O[C@H]2[C@@H](CO)O1 | nt | 6 | nt | nt | nt | nt
C[C@@H]1CN([C@@H](C)CO)S(=O)(=O)c2ccc(C#Cc3ccccc3)cc2O[C@@H]1CN(C)S(=O)(=O)c1cn(C)cn1 | nt | 0 | -9 | nt | 0 | nt
O=C(Cn1cc(C(F)(F)F)ccc1=O)N/N=C/c1ccc(Cl)c(Cl)c1 | 9 | -4 | -2 | -21 | -3 | -10
CC(=O)N1[C@H](CO)[C@H](c2ccc(C#CC3CCCCC3)cc2)[C@H]1CNCC(C)C | nt | 3 | nt | nt | nt | nt
Cn1cnc([N+](=O)[O-])c1Sc1nc2ccccc2[nH]1 | 6 | 0 | nt | 99* | 4 | 9
CC(C)Cn1c(N)c(C(=O)COC(=O)c2ccc(O)cc2)c(=O)n(C)c1=O | -1 | 0 | -1 | -7 | nt | 55*
O=C(CNC(=O)c1ccccc1)NCCCSc1ccccc1 | 27* | 3 | -6 | -3 | 5 | 10
C[C@H](CO)N1C[C@H](C)[C@H](CN(C)C(=O)Nc2ccc3c(c2)OCO3)Oc2ccc(NC(=O)NC3CCCCC3)cc2C1=O | nt | 3 | -1 | nt | 2 | nt
CCC(C)(C)n1nnnc1C(c1ccc2ncccc2c1)N1CCN(c2nc3ccccc3s2)CC1 (centres undefined) | 12 | nt | -12 | -5 | -7 | 11
C[C@H]1CCCCO[C@@H](CN(C)Cc2ccc(C(=O)O)cc2)[C@@H](C)CN([C@@H](C)CO)C(=O)c2cc(NC(=O)Nc3ccc(F)cc3)ccc2O1 | nt | 2 | -4 | nt | 0 | nt
COc1ccc(C(=O)N/C(=C\c2ccco2)C(=O)NCCCn2ccnc2)cc1 | -6 | -1 | 19 | -2 | 0 | 6
COc1ccccc1C(=O)Oc1ccccc1C(=O)Nc1ccccc1 | 5 | -3 | 1 | 10 | -3 | 8
S=c1[nH]nc(-c2ccco2)n1/N=C/c1cccc(Cl)c1Cl | 2 | 0 | -16 | 96* | nt | -4
O=C(C[C@H]1C[C@@H]2c3cc(NS(=O)(=O)c4ccc(F)cc4)ccc3O[C@@H]2[C@H](CO)O1)NC1CCCC1 | nt | 1 | -1 | nt | 0 | nt
COc1cc(C(C[N+](=O)[O-])c2c(C)[nH]c3ccccc23)ccc1O (centres undefined) | -17 | -7 | 6 | 99* | 0 | -1
CC=Cc1ccc2n(c1=O)C[C@@H]1[C@@H](CO)[C@H](C(=O)NC3CCC3)[C@H]2N1S(=O)(=O)c1cn(C)cn1 (mixture of isomers) | nt | -6 | 5 | nt | 1 | nt
SMILES | CendR NRP1 mod | ERp5 block | ARNT-TACC3 inh | ALR inh | PglD DTNB | PDI inh
Cc1ccc(-c2nc(N)sc2C)cc1 | 1 | 3 | 6 | nt | nt | 0
CCN(c1ccc(C(=O)CSc2nnc(C3CC3)n2C2CC2)cc1)S(C)(=O)=O | -8 | -7 | -1 | 96* | 2 | 9
C[C@@H]1CN([C@H](C)CO)C(=O)c2cc(NS(=O)(=O)c3ccc(Cl)cc3)ccc2O[C@@H]1CN(C)Cc1ccc(C(=O)O)cc1 | nt | 1 | 6 | nt | 3 | nt
Cc1ccc2[nH]c3nc(SCCN4CCOCC4)nnc3c2c1 | -9 | nt | 3 | 0 | -4 | -8
CC(C)c1ccc(/C=c2\sc3nc(-c4ccncc4)nn3c2=O)cc1 | -18 | nt | -3 | 87* | -1 | 4
COc1ccc(C(CC(=O)N2CCCC2)c2c(OC)cc(OC)c3ccc(=O)oc23)cc1 (centres undefined) | 15 | -2 | -2 | -9 | -3 | -6
COc1ccc(-n2ccnc(SCC(=O)NC3CCCCC3)c2=O)cc1 | -2 | nt | -2 | 98* | 1 | 7
Cc1cc(N2C(=O)C(O)=C(C(=O)c3ccco3)C2c2cccc(Oc3ccccc3)c2)no1 (centres undefined) | -12 | 4 | 4 | 94* | -2 | 10
Cc1ccc2[nH]c3c(c2c1)CCCC3=O | -4 | nt | -2 | -19 | -5 | -2
O=C(NCC1CC1)[C@@H]1[C@@H](CO)[C@@H]2Cn3c(cccc3=O)[C@@H]2N1C(=O)CC1CC1 | nt | -2 | -3 | nt | -1 | nt
O=C(Cn1ccc(NC(=O)OCc2ccccc2)nc1=O)NCCCN1CCCC1=O | 9 | -4 | 0 | 1 | 0 | 9
CC(C)NC(=O)N1[C@@H]2CN(C(=O)C3CCC3)c3ccccc3[C@@H]2[C@@H]1CO | nt | 1 | 0 | nt | -5 | nt
CCNC(=O)C[C@@H]1CC[C@@H](NC(=O)C2CC2)[C@H](CO)O1 | nt | -1 | -7 | nt | -1 | nt
O=C(c1ccncc1)N1CC(=O)N2[C@H](CO)[C@H](c3ccc(-c4ccccc4)cc3)[C@H]2C1 | nt | 2 | nt | nt | nt | nt
Cc1nc2sc(C(c3ccco3)N3CCN(c4ccc(F)cc4)CC3)c(O)n2n1 (centres undefined) | -6 | 1 | 5 | 94* | -2 | nt
Nc1nnc(SCC(=O)c2ccc([N+](=O)[O-])cc2)s1 | -10 | 5 | 8 | 98* | 8 | 1
CN1C(=O)C(O)(CC(=O)/C=C/C=C/c2ccccc2)c2ccccc21 (centres undefined) | 4 | nt | -3 | 90* | 4 | 7
CC(=O)Nc1cccc(-c2csc(Nc3ccc(C)cn3)n2)c1 | 17 | nt | 8 | 99* | 4 | -41
COc1cc(C(=O)COC(=O)c2ccc([N+](=O)[O-])o2)cc(OC)c1OC | 21* | 6 | 4 | -46 | -1 | 2
O=C(NCC(=O)N1CCN(c2ccccc2O)CC1)c1cccs1 | 10 | 14 | 4 | 99* | 0 | 4
O=C(Nc1ccc(S(=O)(=O)Nc2ncccn2)cc1)C1=COCCO1 | -35 | 5 | 23 | 97* | -1 | 16
COC(=O)c1ccc(CSc2ccc3nnc(-c4ccccn4)n3n2)o1 | 7 | 4 | 58* | -12 | 0 | 1
C=CCNc1nc(C(=O)OCC(=O)Nc2cc(S(C)(=O)=O)ccc2Cl)cs1 | 1 | 3 | nt | -12 | nt | 0
CC(C)NC(=O)N1Cc2cc(C(=O)NC3CCCCC3)nc(-c3cccc(-c4cccnc4)c3)c2[C@H]1CCO | nt | 1 | nt | nt | nt | nt
Cc1c(C(=O)NNC(=S)Nc2cccc(Cl)c2)nnn1-c1ccccc1 | -2 | nt | 33 | 91* | nt | 1
Cc1cc(C(=O)Nc2nc3c(s2)CCCC3)no1 | -3 | nt | -6 | 96* | 1 | 8
O=C(Nc1ccccc1C(=O)N1CCOCC1)c1cc2ccccc2o1 | 22* | -3 | 0 | -4 | -2 | 5
